Experimental data as given in PubChem BioAssay (NCATS).
Active and inactive are the calls of the source. The call rests on the fitted dose curve.

Test: Cell Proliferation Assay Versus the ED40515 IL2 Dependent ATL cell lines (AID 1053195)
Details: ED40515 IL2-dependent ATL cells
Description: Adult T-cell leukemia (ATL) develops in individuals infected with human T-cell lymphotropic virus-1 (HTLV-1). Clinically, ATL is subclassified into four subtypes: smoldering, chronic, lymphomatous, and acute. Two autocrine loops (IL-2/IL-2Ralpha and IL-15/IL-15Ralpha) and one paracrine stimulation loop that involves IL-9 expression by ATL cells and IL-9Ralpha expression on monocytes are required to maintain viability and proliferation in the smoldering and chronic forms of the disease. These assays examined the differential response profiles for the MIPE library of approved and investigational drugs versus an IL2 dependent and independent matched ATL cell line, with the current submission examining the differential response profiles for drugs on an IL2 dependent matched ATL cell line.
Plate log growing ED40515 +IL2 cells: 1000cells/ well in 5uL phenol red free RPMI +5% FBS +1x p/s, Glutamine using 1536 well white griener tissue culture plates and multidrop cassette acoustic dispensing Columns 1 and 3 DMSO Columns 2 and 4, 9.2 uM Bortezomib Incubate 48 hours for celltiter glo 37C with 5%CO2 and 95% humidity with low evaporation lids Dispense 3 uL per well of cell titer glo with multidrop Incubate for 15 minutes at RT Read on VL/2 using Luminesence Wheel (Filter A)

| Structure (SMILES) | Potency |
| --- | --- |
| CCOC(=O)C1=C[C@@]2(CC)CCCN3CCc4c(n1c1ccccc41)[C@H]32 | 9.5 µM (active) |
| Cc1c(CCOc2ccc(C(=O)O)cc2)c2cc(Cl)ccc2n1C(c1ccccc1)c1ccccc1 | 23.5 µM (active) |
| Cc1cccc(-c2nn(C(=S)Nc3ccccc3)cc2-c2ccnc3ccccc23)n1 | 2.35 µM (active) |
| CC1(C)Cc2c(-c3ccccc3)c(-c3ccc(Cl)cc3)c(CC(=O)O)n2C1 | 5.26 µM (active) |
| Fc1ccc(Cl)cc1-c1nc(Nc2ccncc2)c2nccnc2n1 | 13.2 µM (active) |
| O=C(C=Cc1ccc(/C=C/C(=O)Nc2ccc(C3=NCCN3)cc2)cc1)Nc1ccc(C2=NCCN2)cc1 | 2.09 µM (active) |
| O=C(Nc1cccnc1)N1CCC(Cc2cccc(Oc3ccc(C(F)(F)F)cn3)c2)CC1 | 5.9 µM (active) |
| COc1ccc(-c2ccc3c(N4CCOC[C@H]4C)nc(N4CCOC[C@H]4C)nc3n2)cc1CO | 0.0935 µM (active) |
| Cc1cc(-c2ccc(CC(=O)Nc3ccc(-c4cccnc4)cc3)cc2)ccn1 | 4.18 µM (active) |
| NC(=O)C1CCCc2c1[nH]c1ccc(Cl)cc21 (stereo not given) | 33.2 µM (active) |
| Nc1ncnc2nc(-c3ccc(N4CCOCC4)nc3)cc(-c3cccc(Br)c3)c12 | 14.8 µM (active) |
| Cc1csc(NC(=O)c2sc3nc4c(c(C(F)(F)F)c3c2N)CCC4)n1 | 18.7 µM (active) |
| Cc1n[nH]c(C)c1Cc1sc2c(c1C(=O)N1C[C@H](O)CO1)c(=O)n(C)c(=O)n2CC(C)C | 0.0019 µM (active) |
| Cn1cc(-c2ccc3nnc(C(F)(F)c4ccc5ncccc5c4)n3n2)cn1 | 7.43 µM (active) |
| O=C1[C@H](Cc2ccc(O)cc2)N2C(=O)CCN(C(=O)NCc3ccccc3)[C@H]2CN1Cc1cccc2ccccc12 | 8.33 µM (active) |
| Cc1ccc2c(c1)C(=O)[C@@]1(O)CCN(c3ccccc3)C1=N2 | 13.2 µM (active) |
| C[C@H](NC(=O)Cc1cc(F)cc(F)c1)C(=O)N[C@@H]1C(=O)N(C)c2ccccc2-c2ccccc21 | 20.9 µM (active) |
| COc1cc(F)c(F)c(Nc2ccc(I)cc2F)c1NS(=O)(=O)C1(C[C@H](O)CO)CC1 | 37.2 µM (active) |
| C[C@]12CCC(=O)C=C1CC[C@@H]1[C@@H]2[C@@H](O)C[C@@]2(C)[C@H]1CC[C@]2(O)C(=O)CO | 14.8 µM (active) |
| COc1ccc(-c2oc3cc(OC)ccc3c2C(=O)c2ccc(C#N)cc2)cc1 | 20.9 µM (active) |

| Structure (SMILES) | Potency |
| --- | --- |
| CN(C)c1ccc(Nc2nc(N)n(C(=O)c3c(F)cccc3F)n2)cc1 | 0.743 µM (active) |
| Cc1cccc(-c2[nH]c(C(C)(C)C)nc2-c2ccc3nccnc3c2)n1 | 16.6 µM (active) |
| CCOc1cc(N2CCC(O)CC2)ccc1Nc1ncc2c(n1)N(C)c1ccccc1C(=O)N2C | 11.8 µM (active) |
| CCC(C)(C)C(=O)O[C@H]1C[C@@H](C)C=C2C=C[C@H](C)[C@H](CC[C@@H]3C[C@@H](O)CC(=O)O3)[C@H]21 | 3.17 µM (active) |
| CCN(c1ccccc1)c1cc(NC)[n+](C)c(C)n1 | 18.7 µM (active) |
| OC[C@H](Cc1ccccc1)Nc1nc(Oc2ccc3c(c2)CCC3)nc2c1ncn2Cc1ccc(-c2ccccc2)cc1 | 13.2 µM (active) |
| CN([C@@H](Cc1ccc(OS(=O)(=O)c2cccc3cnccc23)cc1)C(=O)N1CCN(c2ccccc2)CC1)S(=O)(=O)c1cccc2cnccc12 | 6.62 µM (active) |
| COc1ccc(-c2c(-c3ccc(O)cc3O)n[nH]c2C)cc1 | 2.09 µM (active) |
| CCc1ccc(CCOc2ccc(CC3SC(=O)NC3=O)cc2)nc1 (stereo not given) | 16.6 µM (active) |
| Oc1cccc(-c2nc(N3CCOCC3)c3oc4ncccc4c3n2)c1 | 0.743 µM (active) |
| O=C(Nc1nc2ccccc2n1CCN1CCOCC1)c1cccc([N+](=O)[O-])c1 | 10.5 µM (active) |
| Cc1cc(-c2nnc3n2CCCCC3)c(C)n1-c1ccc(F)cc1 | 11.8 µM (active) |
| CCC(C)N(C)C(=O)c1cc2ccccc2c(-c2ccccc2Cl)n1 (stereo not given) | 11.8 µM (active) |
| CS(=O)(=O)Oc1ccc2c(NC(N)=O)c(C(=O)c3ccc(Cl)cc3Cl)oc2c1 | 16.6 µM (active) |
| Cc1c(C)c2c(c(C)c1O)CCC(C)(COc1ccc(CC3SC(=O)NC3=O)cc1)O2 (stereo not given) | 16.6 µM (active) |
| N#Cc1ccc(C(c2ccc(C#N)cc2)n2cncn2)cc1 | 10.5 µM (active) |
| Cc1cnc(Nc2ccc(OCCN3CCCC3)cc2)nc1Nc1cccc(S(=O)(=O)NC(C)(C)C)c1 | 20.9 µM (active) |
| CC[C@@H](C)[C@H](NC(=O)[C@H](CC1CCCCC1)NC(=O)c1ccno1)C(=O)N1CCC2(CCc3ccccc32)CC1 | 2.64 µM (active) |
| CC(c1cc2ccccc2s1)N(O)C(N)=O (stereo not given) | 67.9 µM (active) |
| CCN(CC)CCCC(C)Nc1nc(C)cc(Nc2ccc3nc(C)cc(N)c3c2)n1 (stereo not given) | 18.7 µM (active) |
